# Assay results published in PubChem BioAssay AID687021 (Broad Institute, 2013).
# Activity calls are given as the source filed them.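 How the source made its calls: active means compounds lowering luciferase light whose fitted half-effect concentration is at most twice the top tested dose; inconclusive means flat curve with 30 to 70% inhibition, or poor fit; inactive means the rest.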
# Assay: luciferase signal loss, tTA control fusion, HeLa F-luc tTA cells, dry powder, counter-screen for HIV Env fusion inhibitor project, dose response (AID 687021)
# Details: luciferase luminescence counterscreen; series mostly up to 35 µM
row,Compound,outcome
1,Oc1ccc(CNc2ccccc2F)c2cccnc12,inactive
2,CCOc1ccc(S(=O)(=O)NCc2ccncc2)cc1,inactive
3,CCCOc1ccc(S(=O)(=O)NCc2cccnc2)cc1,inactive
4,C[C@H]1CCCCO[C@@H](CN(C)Cc2ccncc2)[C@@H](C)CN([C@@H](C)CO)C(=O)c2cc(NC(=O)Nc3ccccc3)ccc2O1,inactive
5,Cc1oc(-c2ccc(Cl)cc2)nc1CN1CCCC(C(=O)NCc2cccnc2)C1 (configuration not stated),inactive
6,O=C(CCc1ccc(S(=O)(=O)N2CCOCC2)cc1)Nc1nc(COc2ccccc2)cs1,inactive
7,CCOc1ccc(S(=O)(=O)NCc2ccncc2)cc1OCC,inactive
8,C[C@@H]1CN([C@H](C)CO)C(=O)c2cccc(NC(=O)C3CCCCC3)c2O[C@H]1CN(C)Cc1ccccc1,inactive
9,Cc1ccc(-c2nnc3ccc4c(C(F)(F)F)cc(C(F)(F)F)nc4n23)cc1,inactive
10,COc1ccccc1CCNCc1ccc(OC)c(OCc2ccccc2)c1,inactive
11,C[C@H]1CN([C@@H](C)CO)C(=O)c2ccccc2-c2ccccc2CO[C@H]1CN(C)S(=O)(=O)c1ccccc1C#N,inactive
12,Cc1noc(C)c1S(=O)(=O)Nc1cccc2c1O[C@@H](CN(C)Cc1ccc(C(F)(F)F)cc1)[C@H](C)CN([C@H](C)CO)C2=O,inactive
13,Cc1ccc(S(=O)(=O)Nc2cccc3c2O[C@@H](CN(C)Cc2ccc(Cl)c(Cl)c2)[C@@H](C)CN([C@H](C)CO)C3=O)cc1,inactive
14,O=S(=O)(NCc1ccncc1)c1ccc2c(c1)OCCO2,inactive
15,Nc1nonc1C(=O)NCCNCc1c(OCc2ccccc2F)ccc2ccccc12,inactive
16,COc1ccc(S(=O)(=O)NCc2ccncc2)cc1OC,inactive
17,Cc1noc(C)c1S(=O)(=O)Nc1cccc2c1O[C@H](CN(C)Cc1ccc(C(F)(F)F)cc1)[C@@H](C)CN([C@H](C)CO)C2=O,inactive
18,CC1(C)CC(NC(=O)C(=O)Nc2ccc(Cl)cc2)CC(C)(C)N1,inactive
19,CCOc1ccc(C(=O)C2CCN(CC(=O)Nc3ccccc3N3CCOCC3)CC2)cc1,inactive
20,Cc1noc(C)c1S(=O)(=O)Nc1cccc2c1O[C@@H](CN(C)Cc1ccc(C(F)(F)F)cc1)[C@H](C)CN([C@@H](C)CO)C2=O,inactive
21,CC(=O)Nc1ccc(NC(=O)CN(c2ccc(C34CC5CC(CC(C5)C3)C4)cc2)S(C)(=O)=O)cc1,inactive
22,Cc1ccc(S(=O)(=O)N(C)C[C@@H]2Oc3ccc(NS(=O)(=O)c4c(C)noc4C)cc3CC(=O)N([C@H](C)CO)C[C@@H]2C)cc1,inactive
